Screens deposited in PubChem BioAssay by National Center for Advancing Translational Sciences (NCATS).
Sampled rows, rich in hits. Any-hit rate of the full collection: about 6.5%.
HCMV antiviral = blocks human cytomegalovirus replication | HFF cells, HCMV-luciferase reporter, 72 h; stronger effect = lower value | activity change, negative = inhibition, % at 57.5 µM | 4.5% of 410,000 active | AID 1259415; in the data active means activity change below about -60%; inconclusive means no clear call, values can overlap the other calls; inactive means above about -39%
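Steps: HFFs plated, 16 h 37C; compounds added; HCMV-luciferase added to MOI 1 PFU/cell; 72 h 37C; OneGlo reagent, 5 min room temperature; luminescence read, normalized to controls.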
VACV Venus inh = vaccinia inhibition (Venus reporter). Potency, µM (doses to about 36.5 µM), inactives show at the highest dose activity change, negative = inhibition, hits mostly inhibitors. Vaccinia virus Venus reporter expression, fluorescence. 0.46% of 330,000 active; calls by dose curve; tested in A549 cells; further: potency means the concentration at half of the fitted maximal effect; nearly all actives have a fitted effect of over 30% in size
Lassa entry inh = blocks Lassa virus binding to or entry into cells; Lassa virus pseudotype entry inhibition, cell reporter; Potency, µM (series often up to 37.9 µM), inactives show at the top dose activity change, negative = inhibition, actives largely listed as inhibitors; 1.2% of 300,000 active; calls by dose curve; tested in HEK293 cells; further: potency means the concentration at half of the fitted maximal effect; nearly all actives have a fitted effect of over 50% in size
FMDV antiviral = foot and mouth disease virus antiviral activity. 1.2% of 410,000 active. FMDV antiviral cell-based qHTS. Potency, µM (top dose mostly 57.9 µM), for the others: at the top dose activity change, negative = inhibition, hits mostly inhibitors. AID 1159524; calls by dose curve; tested in HEK293T cells; further: read-out not given here; potency means the concentration at half of the fitted maximal effect; nearly all actives have a fitted effect of over 45% in size
Vaccinia mCherry = inhibitors of vaccinia virus infection (mCherry reporter signal); Vaccinia virus mCherry reporter infection, fluorescence; Potency, µM (highest dose often 36.5 µM), for the others: top-dose activity change, negative = inhibition, actives largely listed as inhibitors; 0.63% of 310,000 active; AID 720579; calls by dose curve; tested in A549 cells; further: potency means the concentration at half of the fitted maximal effect; nearly all actives have a fitted effect of over 35% in size
Marburg entry inh = Marburg virus entry inhibition; Marburg virus pseudotyped entry inhibition, cell reporter; Potency, µM (top dose mostly 37.8 µM), for the others: at the highest dose activity change, negative = inhibition, usual class: inhibitors; 1.8% of 300,000 active; AID 540276; calls by dose curve; tested in HEK293 cells; further: potency means the concentration at half of the fitted maximal effect
The depositor's hits bear a star; i = inactive; ? = inconclusive; · = not tested or not shown; ! = not active in a repeat; [ ] = dose if it differs, or a comment. On the % scale 0 is the no-effect control and ±100 the full control effect.

SMILES	HCMV antiviral	VACV Venus inh	Lassa entry inh	FMDV antiviral	Vaccinia mCherry	Marburg entry inh
CC(C)c1ccc(OCC(=O)Nc2cc(-c3ccccc3)no2)cc1	36.4	2.4%	5.8%[46.1 µM]	?	-12.1%	2.0%[46.1 µM]
CC(=O)c1cccc(-c2cnc3ccc(-c4cccc(Oc5ccccc5)c4)nn23)c1	-7.8	·	·	·	·	·
Cc1ccc(Sc2ccc(N3CCCC(C(=O)Nc4ccc(Br)cc4)C3)nn2)cc1 (stereo not given)	-24.5	-24.9%	1.12µM*	2.9%	-25.1%	-19.6%[46.1 µM]
COc1ccc(C(C(=O)NC2CCCC2)N(C(=O)c2ccco2)c2cc3c(cc2C(C)=O)OCO3)cc1OC (stereo not given)	-19.2	-14.1%	-4.9%	1.1%	-15.3%	7.4%[46.1 µM]
C[C@H]1CC[C@H]2C(=O)O[C@H](CO)CN2[C@@H]1c1ccc(Br)cc1	·	·	·	·	·	-20.5%[14.2 µM]
CCCCCCC(=O)Cc1cc(OC)c(OC)cc1C=C(C(C)=O)C(=O)OC	·	·	·	·	·	-10.7%[14.2 µM]
CC(C)(C)c1ccc(OCc2ccc(C(=O)N/N=C3\CC4CC=CC34)cc2)cc1 (stereo not given)	-68.2*	-10.0%	-19.3%	10.9%	i	0.3%
COc1ccc(COc2cc(-c3cccc(OC)c3)nc3ccc(N)cc23)cc1	-90.1*	?	?	-8.6%	?	?
COc1cc(CNCCCN2CCOCC2)cc(Br)c1OCc1ccc(Cl)cc1	-99.5*	·	·	39.8µM*	·	·
Cc1cccc(Nc2nc(-c3ccc(F)cc3)cs2)n1	254.6	-17.6%	12.6µM*	0.0%	-14.4%	?
CCOc1ccc(OCC)c(NC(=O)CN(C)S(=O)(=O)c2ccc3nc(C)sc3c2)c1	?	-23.8%	?	31.6µM*	?	-2.5%
CCCc1ccc(NC(=O)C2CCN(c3cnccn3)CC2)cc1	-64.0*!	-22.1%	1.3%[46.1 µM]	-15.7%	-0.4%	1.1%[46.1 µM]
CCOC(=O)C1=CCN(S(=O)(=O)c2ccc(Br)cc2)C1c1cccc(Cl)c1 (stereo not given)	-16.0	·	·	·	·	·
O=C(Cc1ccc(F)cc1)Nc1nc(-c2ccc(F)c(F)c2)cs1	6.8	·	·	?	·	·
O=C(NCCCl)Nc1ccccc1OCCOc1ccccc1NC(=O)NCCCl	18.3	?	?	2.1%	14.1µM*	-0.8%[46.1 µM]
O=[N+]([O-])c1ccc(C[n+]2cccc3ccc4cccnc4c32)cc1	-96.4*	?	-23.8%	-17.0%	?	?
COc1ccccc1NC(=O)Cn1c(=O)n(Cc2cccs2)c(=O)c2cccnc21	-64.3*	-18.3%	·	-14.3%	-12.9%	2.8%[46.1 µM]
CCOC(=O)C1=C[C@@H](C(C)(C)C)N(S(=O)(=O)c2ccc(C)cc2)[C@H]1c1ccccc1	?	-5.7%	·	?	i	·
COCCN(CCOC)Cc1c(O)ccc2c1O/C(=C\c1ccc(C)o1)C2=O	-88.5*	0.9%	4.2%[46.1 µM]	35.9%	-3.8%	-0.3%[46.1 µM]
Cc1csc(NC(=O)/C=C/c2ccc3c(c2)OCO3)n1	8.5	-26.4%	?	-51.0%	-12.7%	4.47µM*
N#CCCn1c(=O)c(-c2cccs2)nc2cnc(N3CCOCC3)nc21	·	·	·	-19.2%	·	·
Cc1ccsc1C(=O)C1CCCN(Cc2cccn2-c2ccccn2)C1 (stereo not given)	-66.2*	-26.9%	?	?	-14.6%	5.62µM*
Cc1ccc(Sc2cncc3sc(C(N)=O)cc23)cc1	·	·	·	19.5%	·	·
C[C@H]1Cc2c(COc3ccccc3)nc3c(c2CO1)CN(C(=O)c1cc(I)ccc1F)CC3	·	·	·	·	·	-25.6%[14.2 µM]
O=C(COc1ccc(Br)cc1Cl)NC1CCCCC1	?	-24.7%	7.6%	-28.5%	-13.6%	?
SMILES	HCMV antiviral	VACV Venus inh	Lassa entry inh	FMDV antiviral	Vaccinia mCherry	Marburg entry inh
CC(C)CCn1c(Sc2nc3ccccc3o2)nc2c1c(=O)[nH]c(=O)n2C	-78.4*	?	-19.0%	0.0%	?	?
c1ccc(CNc2ncnc3sc4c(c23)CCC4)nc1	-16.7	-6.0%	-3.0%	?	·	14.6%
O=C(C1CCCN(S(=O)(=O)c2cccc3nsnc23)C1)N1CCN(c2cccc(Cl)c2)CC1 (stereo not given)	-85.5*	-26.7%	?	11.2µM*	?	?
Cc1ccc(C(c2nnnn2CCc2ccccc2)N2CCSCC2)cc1 (stereo not given)	?	-8.2%	?	19.2%	-20.2%	2.24µM*
CCc1cccc2c(C(=O)CN3C(=O)NC4(CCc5ccccc54)C3=O)c[nH]c12 (stereo not given)	-69.4*	?	?	-27.1%	?	?
Cc1sc2ncnc(NC3CCN(Cc4ccccc4)CC3)c2c1C	-80.7*	?	?	?	?	?
Cn1c(=O)c2c(nc(Sc3ncccn3)n2Cc2ccccc2Cl)n(C)c1=O	-9.0	·	-28.3%	-25.7%	·	-1.2%
c1ccc(CN2CCC3(CC2)Nc2ccccc2CO3)cc1	-0.2	·	-1.3%	13.7%	·	-19.3%
Cc1oc(-c2cccc(Cl)c2)nc1Cn1c(SCc2ccc(F)cc2)nc2cccnc21	38.7	-16.8%	17.3%[46.1 µM]	-17.5%	-9.7%	·
C[C@H](CO)N1C[C@H](C)[C@H](CN(C)Cc2cccc(F)c2)Oc2ncc(C3=CCCC3)cc2C1=O	11.6	·	·	·	·	·
O=C(c1ccc2c(c1)OCCO2)N1CCN(c2nc(-c3cccs3)nc3ccccc23)CC1	·	-18.4%	·	·	-5.5%	·
Cc1cccc(Sc2ccc([N+](=O)[O-])cc2[N+](=O)[O-])n1	-72.1*	-28.4%	-26.5%	?	-29.1%	-28.8%
COCCn1c(=O)cnc2cnc(OC)nc21	·	·	·	-11.1%	·	·
CC(C)(C)NCC(O)c1ccc(O)c(CO)c1 (stereo not given)	·	-12.7%	?	4.6%	-25.5%	?
CCCCC1OC23CCCCC2C(C#N)(C#N)C1(C#N)C(=N)O3 (stereo not given)	-13.8	1.0%	13.2%	0.0%	-0.9%	-4.4%
CCOC(=O)C1CCN(S(=O)(=O)c2c(Cl)ccc3nonc23)CC1	-113.0*	·	·	·	·	·
COc1ccc2cc(C(N)=O)/c(=N\NC(=O)c3ccccc3)oc2c1	23.5	·	·	9.7%	·	·
Cc1cccc(N2CCN(C(=O)c3ccc(S(=O)(=O)N(C)c4ccccc4)cc3)CC2)c1C	?	?	4.47µM*	?	?	?
CCCCCCSc1ccc(-c2nc3ccc(C)cn3c2NCc2ccccc2)cc1OC	64.1	-20.1%	·	-1.1%	?	·
OC1CCCN(Cc2ccc3ccc4cccc5ccc2c3c45)C1 (stereo not given)	-17.0	?	0.4%	·	-17.1%	?
C#CCOCCOCCOCCNc1nc(N2CCN(C(=O)CCCCCCCCCCNC(=O)[C@H](CCCCN)n3cc(C[C@@H](C)CC)nn3)CC2)nc(N2CCN(C(=O)CCCCCCCCCCNC(=O)[C@H](CCCCN)n3cc(C[C@@H](C)CC)nn3)CC2)n1	·	11.2µM*	·	39.8µM*	?	·
CS(=O)(=O)c1nc([N+](=O)[O-])nn1CCCc1ccccc1	·	-3.8%	5.1%	17.8µM*	-12.7%	?
CCOc1cc2ccccc2cc1C(=O)OCC(=O)Nc1ccc(Br)cc1	·	-10.7%	·	·	-2.2%	·
CCOC(=O)N1CCc2c(sc3c2c(=O)n(Cc2ccccc2)c(=O)n3Cc2c(F)cccc2Cl)C1	-68.1*	-15.2%	1.1%[46.1 µM]	-16.2%	-20.7%	11.4%[46.1 µM]
